# Hits are enriched below; roughly 3.4% of the tested compounds scored in any of these assays.
# GLS inh – glutaminase GLS (human) inhibition; GLS enzymatic activity, qHTS titration; Potency, µM (highest dose often 45.5 µM), for the others: top-dose activity change, negative = inhibition, actives largely listed as inhibitors; 410,000 tested, 0.21% active; AID 624170; also: % is scaled to controls: 0 for no effect and ±100 for the full control effect
#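 Assay buffer: 45 mM KH2PO4 pH 8.2, 0.02% Tween-20. hKGA acts on L-glutamine (1 mM solution added); product glutamate is reported by an oxidase/peroxidase Amplex Red coupling, with fluorescence taken at baseline and 30 min.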
# VDR inhibitor – blocks the human vitamin D receptor; P11473; VDR-SRC2-3 peptide fluorescence polarization, 2 h; Potency, µM, for the others: max response, negative = inhibition, hits mostly inhibitors; 400,000 tested, 0.93% active; AID 504847; also: % is scaled to controls: 0 for no effect and ±100 for the full control effect
# Target sequence (P11473 whole entry, looked up): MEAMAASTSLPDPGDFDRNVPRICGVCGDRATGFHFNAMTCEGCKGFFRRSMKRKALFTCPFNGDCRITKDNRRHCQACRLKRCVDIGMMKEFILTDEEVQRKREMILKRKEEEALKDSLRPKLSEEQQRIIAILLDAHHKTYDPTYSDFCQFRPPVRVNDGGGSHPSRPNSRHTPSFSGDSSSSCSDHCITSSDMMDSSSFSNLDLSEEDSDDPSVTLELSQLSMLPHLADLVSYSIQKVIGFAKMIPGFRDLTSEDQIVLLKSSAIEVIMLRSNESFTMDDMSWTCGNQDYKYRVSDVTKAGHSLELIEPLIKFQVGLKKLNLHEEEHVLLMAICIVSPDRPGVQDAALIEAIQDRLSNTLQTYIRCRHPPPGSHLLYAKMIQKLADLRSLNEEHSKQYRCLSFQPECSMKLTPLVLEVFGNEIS
#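 Two reagent solutions held at 4 deg C in the dark were dispensed, compounds pinned at 23 nl, and the mixture incubated 2 h at room temperature. Read-out: fluorescence polarization of VDR–SRC2-3 peptide binding.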
# PKM2 activator – activators of human pyruvate kinase M2. P14618. AID 1631. 260,000 tested, 0.34% active. Potency, µM (doses to about 57.5 µM), for the others: at the top dose activation, most hits filed as activators. purified PKM2, Kinase-Glo ATP luminescence, activation; response scale: 0% is enzyme alone, no compound; also: % is scaled to controls: 0 for no effect and ±100 for the full control effect; nearly all actives have a fitted effect of over 55% in size
#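 Kinase-Glo luminescence reports ATP generated from ADP (0.1 mM) and PEP (0.5 mM) by purified hPK-M2 after 1 h at room temperature, pH 7.2 imidazole buffer; intermediate enzyme activity allows detecting inhibitors and activators.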
# Mito fusion act – inhibitors of mitochondrial division or activators of mitochondrial fusion; Potency, µM (highest dose often 46.1 µM), for the others: at the highest dose growth rescue (activation), most hits filed as activators; AID 485298; S. cerevisiae fusion-defective mutant growth rescue, CellTiterGlo 48 h; 320,000 tested, 0.23% active; also: % of control where 0% means no effect; nearly all actives have a fitted effect of over 45% in size
#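 Luminescent cell viability in 1536-well qHTS format served as the measure of rescued growth in ts fusion-mutant S. cerevisiae cultured on non-fermentable YPEG for 48 hours at 37C.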
# KAT2A inh – GCN5L2 (KAT2A) acetyltransferase inhibition | 390,000 tested, 0.21% active | Potency, µM (series often up to 58.9 µM), for the others: at the top dose activity change, negative = inhibition, hits mostly inhibitors | GCN5L2 HAT assay, ThioGlo1 CoA-SH fluorescence | Q92830 | AID 504327; also: % is scaled to controls: 0 for no effect and ±100 for the full control effect
#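 Preincubate 20nM GCN5L2 with compound 15 min, RT → add 50uM ThioGlo1 + 75uM H3(1-25) + 70uM acetyl-CoA → read fluorescence 0 and 20 min. Primary qHTS; fluorescent artifacts likely.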
# PLK1 PBD block – PLK1 (human) polo-box domain binding inhibition; Plk1 PBD binding of FITC phosphopeptide, fluorescence polarization; Potency, µM, for the others: max response, negative = inhibition, most hits filed as inhibitors; 360,000 tested, 2.8% active; also: series mostly up to about 57 µM; % is scaled to controls: 0 for no effect and ±100 for the full control effect; nearly all actives have a fitted effect of over 65% in size
# VDR confirm – inhibits human vitamin D receptor, primary hit validation; AID 602199; VDR-coactivator inhibition assay, qHTS confirmation; Potency, µM, actives largely listed as inhibitors; shares compounds with VDR inhibitor; 840 tested, 89% active
# VDR FP – VDR (human) coactivator binding inhibition, fluorescein polarization | shares compounds with VDR inhibitor | 840 tested, 48% active | AID 602200 | VDR-coactivator binding, fluorescein fluorescence polarization | Potency, µM (titrated, usually from 57.1 µM), without a hit: at the top dose activity change, negative = inhibition, hits mostly inhibitors
# VDR bla – inhibits human VDR in beta-lactamase reporter cells; shares compounds with VDR inhibitor; VDR beta-lactamase reporter cells, FRET ratio; cells co-treated with VDR agonist LG190178; Potency, µM (doses to about 46.1 µM), for the others: at the top dose activity change, negative = inhibition, hits mostly inhibitors; 840 tested, 23% active; AID 602202; also: % is scaled to controls: 0 for no effect and ±100 for the full control effect
# VDR viability – cell toxicity, VDR inhibitor hit counter-screen. shares compounds with VDR inhibitor. cytotoxicity counter-screen, cell viability, qHTS. Potency, µM (series often up to 48.3 µM), inactives show at the top dose activity change, negative = cytotoxicity, hits mostly cytotoxic. 840 tested, 18% active. AID 602204;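 also: plate controls were DMSO for no effect and high-concentration cycloheximide for full effect; nearly all actives have a fitted effect of over 75% in size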
# TbPYK confirm – Trypanosoma brucei pyruvate kinase inhibition, cherry-pick confirmation; shares compounds with PLK1 PBD block; recombinant TbPYK, Kinase-Glo ATP luminescence; Potency, µM (highest dose often 76.9 µM), for the others: at the top dose activity change, negative = inhibition, most hits filed as inhibitors; 890 tested, 67% active; AID 720569; also: % is scaled to controls: 0 for no effect and ±100 for the full control effect; nearly all actives have a fitted effect of over 70% in size
# TbPYK orthogonal – inhibits T. brucei pyruvate kinase in orthogonal ADP-Glo assay; recombinant TbPYK, ADP-Glo luminescence, 60 min; 890 tested, 62% active; Potency, µM (highest dose often 76.9 µM), without a hit: at the top dose activity change, negative = inhibition, actives largely listed as inhibitors; shares compounds with PLK1 PBD block; also: % is scaled to controls: 0 for no effect and ±100 for the full control effect; nearly all actives have a fitted effect of over 75% in size
# Numbers without * were called inactive; ? = inconclusive; · = no result given; [ ] = remark or other dose. Calls follow the shape of the dose curve; as a rule, active = well fitted curve in the direction sought with a large enough effect; inconclusive = small, poorly fitted or top-dose-only effect, or another doubt; inactive = no such curve, though single readings can be large; an effect the other way counts as inactive or inconclusive. Potency is read from the fitted curve at half-maximal effect.
SMILES,GLS inh,VDR inhibitor,PKM2 activator,Mito fusion act,KAT2A inh,PLK1 PBD block,TbPYK confirm,TbPYK orthogonal,others
O=C(COc1ccccc1F)N1CCN(CCN2C(=O)c3cccc4cccc(c34)C2=O)CC1,-5%,-1%,-5%,-6%,-12%,1%,·,·,
O=C1NC(=O)C(=Cc2cn(CCOc3ccc4c(c3)OCO4)c3ccccc23)C(=O)N1,-4%,3%,-4%,3%,-7%[0.501 µM],0%,·,·,
CC(C)(C)OC(=O)N(CCc1ccccc1)Cc1ccc(OCc2cccc(NC(=O)c3ccccc3)c2)cc1,1%,2%,·,·,·,?,·,·,
CCC1CC2CC3c4[nH]c5ccc(OC)cc5c4CCN(C2)C13 (centres undefined),21%[99.4 µM],·,·,·,·,·,·,·,
C[C@H]1CC[C@@]2(NC1)O[C@@H]1C[C@H]3[C@@H]4CC[C@@H]5C[C@@H](O)CC[C@@]5(C)[C@@H]4CC[C@]3(C)[C@@H]1[C@@H]2C,·,0%,·,·,9%[21.4 µM],·,·,·,
CC(=O)OC[C@H](N)C(=O)c1ccccc1,·,·,·,·,7%,·,·,·,
CC/C=C\C/C=C\C/C=C\C/C=C\C/C=C\CCCC(=O)NCCCC(=O)O,·,-10%,·,·,·,·,·,·,
CCN(CC)CCCN=Cc1c(O)n(CCc2ccc(OC)c(OC)c2)c(=O)[nH]c1=O,-2%,9%,-2%,2%,1%,-1%,·,·,
O=C1NC(=O)C(=Cc2coc3ccc(O)cc3c2=O)C(=O)N1,34%,?,32µM*,-3%,-2%,27µM*,14µM*,?,
O=C1NC(=O)C(=Cc2ccc(N3CCOCC3)cc2)C(=O)N1,-8%,26%,-23%,-11%,2%,9.5µM*,25µM*,?,
CCN1C(=O)/C(=C/c2ccc3c(c2)CCN3CCCCl)C(=O)NC1=S,1%,-5%,5%,0%,?,1.5µM*,?,?,
COC(=O)C1=C(C(=O)OC)SC2(S1)C(C(=O)OC)=C(C(=O)OC)Sc1c2ssc1=O,-21%,2µM*,·,·,·,1.2µM*,11µM*,14µM*,
Cc1ccsc1/C=C1\C(=O)NC(=S)N(C)C1=O,25%,?,1%,-3%,-4%,3µM*,11µM*,18µM*,
COC(=O)/C=C/C(=O)N[C@@H]1CC[C@@]2(O)[C@H]3Cc4ccc(O)c5c4[C@@]2(CCN3CC2CC2)[C@H]1O5,·,1%,·,·,6%,·,·,·,
C/C(CC(c1ccccc1)c1c(O)c2ccccc2oc1=O)=N\Nc1ccc([N+](=O)[O-])cc1[N+](=O)[O-] (centres undefined),19%,113%,5%,-3%,-9%,-25%,·,·,
CN1C(=O)NC(=O)/C(=C\C=C\c2ccccc2[N+](=O)[O-])C1=O,2%,11µM*,3%,-4%,-18%,1.2µM*,16µM*,32µM*,VDR confirm=4.2*;VDR FP=?;VDR bla=?;VDR viability=-7%
CN1C(=O)C(=Cc2ccc(N3CCOCC3)o2)C(=O)N(C)C1=S,7%,-8%,0%,1%,-6%,65%,·,·,
CCN1CCN(c2ccc([N+](=O)[O-])cc2C=C2C(=O)NC(=O)NC2=O)CC1,2%,?,11%,-6%,-2%,11µM*,20µM*,?,
CC1CCN(C(CC(=O)c2ccccc2)C(=O)c2ccccc2)CC1 (centres undefined),?,25µM*,·,·,·,?,20µM*,13µM*,VDR confirm=11*;VDR FP=?;VDR bla=?;VDR viability=?
O=C1NC(=S)N(C2CC2)C(=O)/C1=C/c1ccc2c(c1)CCN2CCCCl,-3%,-17%,15%,-2%,-11%,1.5µM*,6.3µM*,?,
COc1cc(/C=C2\C(=O)NC(=O)N(c3ccccc3)C2=O)c([N+](=O)[O-])cc1OC,-7%,45µM*,-6%,-1%,2%,12µM*,16µM*,35µM*,VDR confirm=27*;VDR FP=20µM*;VDR bla=53%;VDR viability=29%
O=c1[nH]c(=O)n(Cc2ccco2)c(O)c1/C=N/N1CCCCCC1,?,15%,-6%,0%,-1%,-3%,·,·,
COc1cc(O)c(C(=O)O)c(-c2cc(O)c(O)cc2C)c1,?,-21%,0%,-13%,1%,?,2µM*,10µM*,
O=C1NC(=O)N(CCc2ccc(F)cc2)C(=O)/C1=C\C=C\c1ccccc1,79%,?,-2%,14%,-1%,?,·,·,
CC(=O)Nc1ccc(C=C2C(=O)NC(=O)NC2=O)cc1,1%,?,·,·,·,-29%,16µM*,18µM*,
SMILES,GLS inh,VDR inhibitor,PKM2 activator,Mito fusion act,KAT2A inh,PLK1 PBD block,TbPYK confirm,TbPYK orthogonal,others
Cc1ccc2c(c1)=NC(=O)/C(=C/c1c(O)[nH]c(=O)[nH]c1=O)C=2,-10%,79µM*,6%,-2%,20%,15µM*,25µM*,22µM*,
COc1ccc(/C=C2\C(=O)NC(=S)N(C)C2=O)cc1C,135%,45µM*,-4%,4%,-2%,1.2µM*,?,?,
CCN(CC)c1ccc(NC(=O)c2cccc(C)c2)cc1S(=O)(=O)Nc1ccccc1OC,1%,50µM*,-15%,9%,-13%,3µM*,?,?,VDR confirm=?;VDR FP=?;VDR bla=8%;VDR viability=-3%
O=C1NC(=O)C(=Cc2c(Cl)cccc2Cl)C(=O)N1,-3%,?,·,·,·,4.7µM*,25µM*,35µM*,
CCCCCCCCCCCCC/C=C/[C@@H](O)[C@@H](N)COP(=O)([O-])OCC[N+](C)(C)C,·,3%,·,·,·,·,·,·,
CCCN1[C@@H]2C[C@@H](O)CC[C@@H]2C[C@H]1C(=O)OC,·,·,1%,·,·,·,·,·,

# High-throughput results deposited in PubChem BioAssay by National Center for Advancing Translational Sciences (NCATS).
